PubChem BioAssay (EPA / NIEHS)
Calls of active or inactive are those of the source. The calls were made as follows: active = hit-call score of the fitted dose curve at least 0.9, where 1 is the maximum; inactive = score below 0.9.

Key:
Details in all cases: mRNA level, 48 h; actives raise or lower the signal
[1] = read-out: catalase (CAT), CAT (gene 847); assay: LTEA_HepaRG_CAT: Life Technologies and Expression Analysis (LTEA) Assay for catalase (CAT) using HepaRG (AID 2283452)
Summary of the method: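 Expression of CAT was quantified by TaqMan qRT-PCR with ACTB/GAPDH/POLR2A normalization after 48 h chemical exposure of HepaRG. Eight-point half-log series, top 100 uM, in 0.5% DMSO; gain or loss fitted against vehicle.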

[2] = read-out: flavin-containing dimethylaniline monooxygenases 3 (FMO3), FMO3 (gene 2328); assay: LTEA_HepaRG_FMO3: Life Technologies and Expression Analysis (LTEA) Assay for flavin-containing dimethylaniline monooxygenases 3 (FMO3) using HepaRG (AID 2283453)
Summary of the method: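 HepaRG, 48 h exposure, 8-pt half-log series from 100 uM, 0.5% DMSO vehicle, duplicates; FMO3 transcript by Fluidigm TaqMan qRT-PCR, housekeeping-normalized; gain/loss fit vs DMSO.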

[3] = read-out: Cytochrome P450 (CYP1A1), CYP1A1 (gene 1543); assay: LTEA_HepaRG_CYP1A1: Life Technologies and Expression Analysis (LTEA) Assay for Cytochrome P450 (CYP1A1) using HepaRG (AID 2283454)
Summary of the method: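 CYP1A1 transcript levels measured by Fluidigm qRT-PCR against three housekeeping genes, 48 h after chemical dosing of human HepaRG cells (highest concentration 100 uM, half-log steps, 0.5% DMSO vehicle). Gain or loss of signal fitted relative to DMSO.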

[4] = read-out: CFLAR gene, CFLAR (gene 8837); assay: LTEA_HepaRG_CFLAR: Life Technologies and Expression Analysis (LTEA) Assay for CFLAR gene using HepaRG (AID 2283455)
Summary of the method: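 HepaRG, 48 h exposure, 8-pt conc-response (100 uM top, half-log), 0.5% DMSO vehicle, duplicates. CFLAR expression by qRT-PCR; ACTB/GAPDH/POLR2A normalization; gain or loss fit vs DMSO baseline.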

[5] = read-out: Forkhead box O1 (FOXO1), FOXO1 (gene 2308); assay: LTEA_HepaRG_FOXO1: Life Technologies and Expression Analysis (LTEA) Assay for Forkhead box O1 (FOXO1) using HepaRG (AID 2283456)
Summary of the method: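 Readout is FOXO1 transcript level by multiplexed qRT-PCR against three housekeeping genes, curve-fitted in both directions relative to 0.5% DMSO vehicle. Human HepaRG cultures received chemicals for 48 h, up to 100 uM in half-log steps.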

[6] = read-out: growth arrest and DNA damage 45 (GADD45A), GADD45A (gene 1647); assay: LTEA_HepaRG_GADD45A: Life Technologies and Expression Analysis (LTEA) Assay for growth arrest and DNA damage 45 (GADD45A) using HepaRG (AID 2283458)
Summary of the method: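 Human HepaRG liver cells are treated in duplicate for 48 h with chemicals in 0.5% DMSO, highest concentration 100 uM. Expression is read by qRT-PCR and analyzed in both directions against vehicle.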

[7] = read-out: Forkhead box O3 (FOXO3), FOXO3 (gene 2309); assay: LTEA_HepaRG_FOXO3: Life Technologies and Expression Analysis (LTEA) Assay for Forkhead box O3 (FOXO3) using HepaRG (AID 2283459)
Summary of the method: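 HepaRG, 48 h post-dose; 8 conc., half-log from 100 uM, 0.5% DMSO, duplicates; serum-free induction medium. Readout: FOXO3 mRNA, TaqMan qRT-PCR, housekeeping-normalized. Bidirectional curve fit vs DMSO baseline.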

[8] = read-out: ABC Transporter (ABCB1), ABCB1 (gene 5243); assay: LTEA_HepaRG_ABCB1: Life Technologies and Expression Analysis (LTEA) Assay for ABC Transporter (ABCB1) using HepaRG (AID 2283460)
Summary of the method: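 Expression of ABCB1 was quantified by qRT-PCR against three housekeeping genes after human HepaRG cultures received test chemicals for 48 hours. Concentrations spanned eight half-log steps topping at 100 uM in 0.5% DMSO; gain or loss of signal was fitted relative to vehicle.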

[9] = read-out: growth arrest and DNA damage 45 (GADD45B), GADD45B (gene 4616); assay: LTEA_HepaRG_GADD45B: Life Technologies and Expression Analysis (LTEA) Assay for growth arrest and DNA damage 45 (GADD45B) using HepaRG (AID 2283461)
Summary of the method: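 Transcript level quantified by Fluidigm TaqMan qRT-PCR with three housekeeping genes for normalization, analyzed for up- or down-regulation against 0.5% DMSO. HepaRG cultures dosed 48 h at eight half-log concentrations up to 100 uM, duplicates.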

[10] = read-out: ABC Transporter (ABCC3), ABCC3 (gene 8714); assay: LTEA_HepaRG_ABCC3: Life Technologies and Expression Analysis (LTEA) Assay for ABC Transporter (ABCC3) using HepaRG (AID 2283462)
Summary of the method: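 Transcript level by TaqMan qRT-PCR, normalised to three housekeeping genes, fitted in both directions relative to vehicle. Chemicals tested in duplicate at eight half-log concentrations up to 100 uM for 48 h on HepaRG cells (0.5% DMSO).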

[11] = read-out: ABC Transporter (ABCB11), ABCB11 (gene 8647); assay: LTEA_HepaRG_ABCB11: Life Technologies and Expression Analysis (LTEA) Assay for ABC Transporter (ABCB11) using HepaRG (AID 2283463)
Summary of the method: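 ABCB11 transcript levels are read by Fluidigm TaqMan qRT-PCR after 48 h chemical treatment of human HepaRG cells. Concentrations span 100 uM downward in half-log steps with 0.5% DMSO; gain or loss is fitted against DMSO controls.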

[12] = read-out: ABC Transporter (ABCC2), ABCC2 (gene 1244); assay: LTEA_HepaRG_ABCC2: Life Technologies and Expression Analysis (LTEA) Assay for ABC Transporter (ABCC2) using HepaRG (AID 2283464)
Summary of the method: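 Endpoint is ABCC2 transcript level from qRT-PCR, normalized to three housekeeping genes and fitted bidirectionally relative to DMSO. Human HepaRG cells received test chemical for 48 h at up to 100 uM (8 points, half-log steps, 0.5% DMSO), duplicate wells.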

[13] = read-out: Broad substrate specificity ATP-binding cassette transporter ABCG2 (Homo sapiens) (UniProt Q9UNQ0); assay: LTEA_HepaRG_ABCG2: Life Technologies and Expression Analysis (LTEA) Assay for ABC Transporter (ABCG2) using HepaRG (AID 2283465)
Summary of the method: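 Read-out is ABCG2 mRNA induction or loss quantified by qRT-PCR after 48 h chemical treatment of human HepaRG cells, normalized to three housekeeping genes. Concentrations reached 100 uM top in half-log steps; fitting was bidirectional against 0.5% DMSO.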

[14] = read-out: ATP-citrate lyase (ACLY), ACLY (gene 47); assay: LTEA_HepaRG_ACLY: Life Technologies and Expression Analysis (LTEA) Assay for ATP-citrate lyase (ACLY) using HepaRG (AID 2283466)
Summary of the method: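 HepaRG, 48 h exposure, 8-pt half-log dilutions (top 100 uM), 0.5% DMSO. Readout: ACLY mRNA, TaqMan qRT-PCR, housekeeping-normalized (ACTB/GAPDH/POLR2A). Bidirectional curve fit vs DMSO.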

[15] = read-out: Peroxisomal acyl-coenzyme A oxidase 1 (ACOX1) gene, ACOX1 (gene 51); assay: LTEA_HepaRG_ACOX1: Life Technologies and Expression Analysis (LTEA) Assay for Peroxisomal acyl-coenzyme A oxidase 1 (ACOX1) gene using HepaRG (AID 2283467)
Summary of the method: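 Measured by qRT-PCR against three housekeeping genes: ACOX1 transcript change in human HepaRG cells after 48 h dosing. Concentrations ran up to 100 uM in half-log steps. Curves were fitted bidirectionally relative to 0.5% DMSO.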

[16] = read-out: Alkaline Phosphatase, Placental (ALPP) gene, ALPP (gene 250); assay: LTEA_HepaRG_ALPP: Life Technologies and Expression Analysis (LTEA) Assay for Alkaline Phosphatase, Placental (ALPP) gene using HepaRG (AID 2283468)
Summary of the method: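 ALPP transcript level, measured by qRT-PCR and normalized to three housekeeping genes (ACTB, GAPDH, POLR2A), after 48 h dosing of differentiated HepaRG in serum-free induction medium. Top concentration 100 uM with half-log dilutions (8 points, 0.5% DMSO, duplicates); bidirectional fitting relative to DMSO.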

[17] = read-out: Bcl-2 (BAD) gene, BAD (gene 572); assay: LTEA_HepaRG_BAD: Life Technologies and Expression Analysis (LTEA) Assay for Bcl-2 (BAD) gene using HepaRG (AID 2283469)
Summary of the method: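 BAD transcript change, measured by qRT-PCR against three housekeeping genes and fitted in both directions relative to 0.5% DMSO, after 48 h chemical treatment of human HepaRG liver cells at concentrations up to 100 uM.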

[18] = read-out: Bcl-2 (BAX) gene, BAX (gene 581); assay: LTEA_HepaRG_BAX: Life Technologies and Expression Analysis (LTEA) Assay for Bcl-2 (BAX) gene using HepaRG (AID 2283470)
Summary of the method: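 Concentration-response endpoint fitted in both directions relative to 0.5% DMSO vehicle. Human HepaRG cultures receive test chemicals for 48 h at up to 100 uM; BAX mRNA is quantified by qRT-PCR against housekeeping genes.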

[19] = read-out: adenosine kinase (ADK) gene, ADK (gene 132); assay: LTEA_HepaRG_ADK: Life Technologies and Expression Analysis (LTEA) Assay for adenosine kinase (ADK) gene using HepaRG (AID 2283471)
Summary of the method: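 HepaRG (human liver), 48 h chemical exposure, 8-pt half-log series, top 100 uM, 0.5% DMSO vehicle. Readout: ADK mRNA by qRT-PCR vs housekeeping genes; bidirectional curve fit relative to DMSO baseline.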

Measured: AC50

Sequence of Broad substrate specificity ATP-binding cassette transporter ABCG2 (Homo sapiens) (Q9UNQ0 whole entry, looked up): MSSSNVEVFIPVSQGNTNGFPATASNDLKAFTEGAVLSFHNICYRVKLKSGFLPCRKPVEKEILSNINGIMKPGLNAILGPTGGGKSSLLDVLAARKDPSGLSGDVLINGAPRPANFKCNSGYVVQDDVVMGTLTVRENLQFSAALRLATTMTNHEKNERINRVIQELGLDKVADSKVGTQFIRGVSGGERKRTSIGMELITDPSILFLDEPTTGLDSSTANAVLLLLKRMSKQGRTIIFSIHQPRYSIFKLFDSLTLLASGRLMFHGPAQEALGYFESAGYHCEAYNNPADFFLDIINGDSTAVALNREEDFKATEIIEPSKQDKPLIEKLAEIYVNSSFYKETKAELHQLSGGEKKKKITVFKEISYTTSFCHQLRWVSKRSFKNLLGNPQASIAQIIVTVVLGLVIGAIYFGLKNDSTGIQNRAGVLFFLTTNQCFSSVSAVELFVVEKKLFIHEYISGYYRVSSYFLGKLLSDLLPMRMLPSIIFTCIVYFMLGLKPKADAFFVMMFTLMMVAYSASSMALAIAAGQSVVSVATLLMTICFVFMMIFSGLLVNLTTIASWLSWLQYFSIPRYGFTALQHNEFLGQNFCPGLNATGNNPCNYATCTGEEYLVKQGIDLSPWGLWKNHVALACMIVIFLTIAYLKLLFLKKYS

Oc1ccc2ccc3cccc4ccc1c2c34
active: [3] 27.5 µM | [13] 11.9 µM
inactive: all other assays above

CCC(C)c1ccc(O)cc1 (configuration not stated)
inactive: all assays above

c1ccc2c(c1)oc1ccccc12
active: [3] 50 µM
not listed: [5]
inactive: all other assays above

C1=Cc2cccc3cccc1c23
active: [3] 20.9 µM
not listed: [11]
inactive: all other assays above

CCN(CC)CCO
inactive: all assays above

CO[C@@H]1[C@H](OC(=O)NC(=O)CCl)CC[C@]2(CO2)[C@H]1[C@@]1(C)O[C@@H]1CC=C(C)C
active: [3] 16 µM | [11] 0.286 µM
inactive: all other assays above
